Laboratory results: PubChem BioAssay (NCI)
About 83,000 compounds went through this panel and 20% of them were active in at least one assay; those are over-represented in the sample as a whole.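 Single-concentration screen, 48 h exposure, 96-well plates. Endpoint: percent growth. Below 10 = active.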 A number with no mark means an inactive call. Active and inactive are the calls of the source.

Tests used:
Test in all cases: NCI-60 one-dose screen, 48 h (100 = growth as untreated, 0 = no growth, -100 = all killed)
NCI-H226 lung = conditions: 10 µM
HOP-62 NSCLC = conditions: 10 µM
NCI-H460 lung = conditions: 10 µM
A549/ATCC NSCLC = conditions: 10 µM
COLO 205 colon = conditions: 10 µM
DU-145 prostate = conditions: 10 µM
K-562 leukemia = conditions: 10 µM
SF-539 CNS = conditions: 10 µM
HCT-15 colon = conditions: 10 µM
HT29 colon = conditions: 10 µM
SNB-75 CNS = conditions: 10 µM
SNB-19 CNS = conditions: 10 µM
U251 CNS = conditions: 10 µM
PC-3 prostate = conditions: 10 µM
LOX IMVI melanoma = conditions: 10 µM
MOLT-4 leukemia = conditions: 10 µM
SR leukemia = conditions: 10 µM
RPMI-8226 leukemia = conditions: 10 µM
SK-OV-3 ovarian = conditions: 10 µM
MDA-MB-468 breast = conditions: 10 µM unless noted

Compound | growth (NCI-H226 lung) [%] | growth (HOP-62 NSCLC) [%] | growth (NCI-H460 lung) | growth (A549/ATCC NSCLC) [%] | growth (COLO 205 colon) [%] | growth (DU-145 prostate) [%] | growth (K-562 leukemia) | growth (SF-539 CNS) | growth (HCT-15 colon) | growth (HT29 colon) | growth (SNB-75 CNS) | growth (SNB-19 CNS) [%] | growth (U251 CNS) | growth (PC-3 prostate) [%] | growth (LOX IMVI melanoma) | growth (MOLT-4 leukemia) | growth (SR leukemia) [%] | growth (RPMI-8226 leukemia) | growth (SK-OV-3 ovarian) | growth (MDA-MB-468 breast)
O=C(CC(=O)Nc1ccc(Oc2ncnc3scc(Nc4n[nH]c(=S)s4)c23)cc1)Nc1ccc(Cl)cc1 | 67.8 | 89.1 | 85.5% | 83 | 88.5 | 97 | 71.3% | 91.6% | 66.9% | 106% | 87.7% | 87.7 | 90.4% | 74 | 69% | 60.2% | 62.2 | 86.8% | 77.5% | -18.5% (active)
O=C(CN1CCN(c2ncnc3c2cnn3-c2ccccc2)CC1)Nc1ccc(Cl)cc1 | 67.5 | 85.7 | 53.3% | 67 | 56.7 | 57.5 | 42.4% | 76.1% | 45% | 63.4% | 69.7% | 66.5 | 66.7% | 38.8 | 39.9% | 7.06% (active) | 36.9 | 44.4% | 79.2% | 42.5%
COc1ccc(NCc2cn(-c3ccc(C(=O)O)cc3)nc2-c2ccc(F)cc2)cc1C(F)(F)F | 66.3 | 66.3 | 37.2% | 35.8 | 71.2 | 69.3 | 41.3% | 53.9% | 43.7% | 51% | 79.1% | 39.3 | 29.5% | 36.3 | 43.8% | 40.7% | 50.7 | 37.6% | 112% | 65.1%
COc1cccc(C(=O)CSc2nc(-c3ccc(OCc4ccccc4)c(OC)c3)c(C#N)c(=O)[nH]2)c1 | 86.6 | 92.2 | 106% | 98.5 | 115 | 107 | 90.6% | 94.2% | 92.8% | 116% | 87.7% | 70.7 | 79.2% | 103 | 85.7% | 102% | 93.9 | 102% | 94.5% | 88.4%
O=C(c1ccc(F)cc1)C(c1c[nH]c2ccccc12)c1c[nH]c2ccccc12 | 36.5 | 91.5 | 33.9% | 91.7 | 97.7 | 33.5 | 5.35% (active) | 88% | 7.29% (active) | 30.8% | 79.1% | 92.6 | 74.8% | 41 | -76.3% (active) | 26.6% | 10.5 | 18.9% | 99.9% | 23.1%
COc1ccccc1-n1cc(C#N)c(N)c1C(=O)c1ccc(Cl)cc1Cl | 34.5 | 38.2 | 12.5% | 41.9 | 19.6 | 35.4 | 12.5% | -0.792% (active) | 24.4% | -14.7% (active) | -22.8% (active) | 30.1 | 16.6% | 18.8 | 39.5% | 20.3% | 11.5 | 14.7% | 14.9% | 15.8%
O=C1NC(=S)S/C1=C\c1cn(-c2ccccc2)nc1-c1ccc([N+](=O)[O-])cc1 | 13.2 | 19.4 | 9.76% (active) | 15.2 | 11.7 | 36.9 | 16.5% | 21% | 10.4% | 15.1% | 34.5% | 18.7 | 9.35% (active) | 11.2 | 29.1% | 17% | 24.5 | 2.45% (active) | 6% (active) | -8.61% (active)
